Data on 19 molecules can be found in PubChem BioAssay.

Activity calls are given as the source filed them. Unless noted, no rule for the calls is given here.

Test [1] can be described thus: GFP-Q80 aggregate reduction, neuronal-like cells, cell-based, NGF-treated PC12, GFPQ80 (AID 1614).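 Also: lower means fewer inclusions and 0 means no inclusions at all.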 To be noted: PC12 NGF-treated GFP-polyQ80 inclusion reduction.
Test [2] can be described thus: compounds altering circadian rhythm period length – cell-based, LOPAC library, luminescence reporter (AID 2774).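 Also: values are relative to mean of DMSO wells on each plate.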 Conditions: circadian reporter cells, at 7 µM, actives lie on both sides.
The subject of test [3] is Hepatitis C virus NS3 helicase. Briefly: blockers of NS3h binding to ssDNA – biochemical, fluorescence polarization, LOPAC1280 library, primary screen (AID 687035; in the data active = inhibition above about 37%). To be noted: Purified HCV NS3 helicase, Cy5-dT15 ssDNA binding fluorescence polarization; stronger effect = higher value; concentration not given here. In general terms: In fluorescence polarisation assays a small probe gives low polarisation when free and higher when bound to something large.

Test [4] is described as follows: compounds altering Cy5-DNA-NS3h complex signal – biochemical, LOPAC1280, artefact control for HCV NS3 helicase inhibitor project (AID 687037). To be noted: Cy5-DNA-NS3h complex fluorescence interference counterscreen.
Test [5] in a line: blockers of cellular phospholipid synthesis – cell-based, LOPAC library, screen 4, primary screen (AID 1347384). Conditions: animal cells, phospholipid biosynthesis inhibition screen; at 10 µM.

By inhibition is commonly meant the drop in the measured response relative to a control, in per cent.

As to `CN(C)CCOC(C)(c1ccccc1)c1ccccn1` (stereo unspecified), the inclusion score in test [1] was found to be 2. Moreover, the period change in test [2] is 0.205 h (inactive). The inhibition in test [3] is -2% (inactive). Further, the fluorescence ratio (interference) in test [4] is 1.1 (inactive). The molecule was called inactive in test [5].

For the molecule `CCN(CC)CCOC(=O)c1ccc(N)cc1`, in test [1], the inclusion score was 1.5. For the same molecule, the period change in test [2] was -0.065 h (inactive). In addition, the inhibition in test [3] is 0% (inactive). Besides, the fluorescence ratio (interference) in test [4] was 1 (inactive). In test [5], the molecule was classed as inactive.

As for `NC(=O)N1c2ccccc2C=Cc2ccccc21`, the inclusion score in test [1] was found to be 2. In addition, in test [2], the period change is 0.01 h (inactive). The inhibition in test [3] was -1% (inactive). Besides, the fluorescence ratio (interference) in test [4] was 1 (inactive). Moreover, in test [5], the molecule was called inactive.

`Cc1nc2ccccn2c(=O)c1CCN1CCC(C(=O)c2ccc(F)cc2)CC1`: the period change in test [2] is -0.415 h (inactive). Besides, the inhibition in test [3] was -3% (inactive). The fluorescence ratio (interference) in test [4] was 1 (inactive). The molecule was classed as inactive in test [5].

In test [1], `CCOC(=O)[C@H](CCc1ccccc1)N[C@@H](C)C(=O)N1Cc2ccccc2C[C@H]1C(=O)O` registered an inclusion score of 2.5.

For the molecule `CSc1ccc2c(c1)N(CCC1CCCCN1C)c1ccccc1S2` (stereo unspecified), the period change in test [2] is -0.225 h (inactive). The inhibition in test [3] was -3% (inactive). Besides, the fluorescence ratio (interference) in test [4] was 0.9 (inactive). Also, the molecule was called inactive in test [5].

As to `OC(CCN1CCCCC1)(c1ccccc1)C1CCCCC1` (stereo unspecified), the period change in test [2] was 0 h (inactive). Besides, in test [3], the inhibition was 0% (inactive). Besides, in test [4], the fluorescence ratio (interference) is 1 (inactive). For the same molecule, in test [5], the molecule was called inactive.

For the molecule `CC(=O)CCCCn1c(=O)c2c(ncn2C)n(C)c1=O`, the inclusion score in test [1] came to 2. Also, the period change in test [2] was 0.02 h (inactive). In addition, the inhibition in test [3] was -4% (inactive). Moreover, in test [4], the fluorescence ratio (interference) is 1 (inactive). In test [5], the call was inactive.

`Nc1ccc(S(=O)(=O)c2ccc(N)cc2)cc1` yielded an inclusion score in test [1] of 2.

As to `CN(C)CCC=C1c2ccccc2CCc2ccccc21`, the period change in test [2] is 0.175 h (inactive). Moreover, the inhibition in test [3] is -5% (inactive). Moreover, the fluorescence ratio (interference) in test [4] is 0.9 (inactive). For the same molecule, the molecule was classed as inactive in test [5].

Turning to `CC(N=C(NC#N)Nc1ccncc1)C(C)(C)C` (stereo unspecified), in test [2], the period change is 0.07 h (inactive). Further, the inhibition in test [3] was -5% (inactive). In addition, the fluorescence ratio (interference) in test [4] was 1 (inactive). In addition, the molecule was classed as inactive in test [5].

For `Cc1ccc(S(=O)(=O)NC(=O)NN2CCCCCC2)cc1`, the inclusion score in test [1] stood at 2. In addition, the period change in test [2] is 0.08 h (inactive). Moreover, the inhibition in test [3] is -1% (inactive). The fluorescence ratio (interference) in test [4] is 1 (inactive). In addition, in test [5], the outcome was inactive.

`CCCCNC(=O)NS(=O)(=O)c1ccc(C)cc1` registered an inclusion score in test [1] of 2. Besides, the period change in test [2] was 0 h (inactive). Further, the inhibition in test [3] was -5% (inactive). The fluorescence ratio (interference) in test [4] was 1 (inactive). Also, the outcome in test [5] was inactive.

Consider `NS(=O)(=O)c1cc2c(cc1C(F)(F)F)NCNS2(=O)=O`, for which the inclusion score in test [1] is 2.

On to `CN(C)CCCN1c2ccccc2CCc2ccccc21`, for which the period change in test [2] is 0.07 h (inactive). Also, the inhibition in test [3] was -7% (inactive). For the same molecule, the fluorescence ratio (interference) in test [4] was 1 (inactive). Besides, the result in test [5] was inactive.

Take `CCN(CC)CCOC(=O)C1(C2CCCCC2)CCCCC1`: the period change in test [2] is 0.005 h (inactive). The inhibition in test [3] was -4% (inactive). For the same molecule, the fluorescence ratio (interference) in test [4] is 1 (inactive). The outcome in test [5] was inactive.

Consider `CCN(CC)CCNC(=O)c1ccc(N)cc1`, for which, in test [1], the inclusion score was found to be 2. Besides, the period change in test [2] is 0.185 h (inactive). In addition, the inhibition in test [3] was -2% (inactive). Also, the fluorescence ratio (interference) in test [4] is 1 (inactive). Also, the result in test [5] was inactive.

In test [1], `CCCNC(=O)NS(=O)(=O)c1ccc(Cl)cc1` had an inclusion score of 2. In addition, in test [2], the period change is 0.055 h (inactive). Further, the inhibition in test [3] was -1% (inactive). Moreover, the fluorescence ratio (interference) in test [4] is 1 (inactive). Also, the call in test [5] was inactive.

`C[C@H](CS)C(=O)N1CCC[C@H]1C(=O)O` displayed an inclusion score in test [1] of 2. Moreover, the period change in test [2] was 0.01 h (inactive). Moreover, the inhibition in test [3] is 0% (inactive). Further, the fluorescence ratio (interference) in test [4] is 1 (inactive). Further, the outcome in test [5] was inactive.
